Test results reported in PubChem BioAssay (NCATS).
Results filed as inconclusive are left out. The source made the active and inactive calls. Calls follow the shape of the dose curve; as a rule, active = well fitted inhibition curve with a large enough effect; inconclusive = small, poorly fitted or top-dose-only effect; inactive = no such curve, though single readings can be large or run the other way.

assay: qHTS Screen of the MIPE 4.0 Collection Against Ewings Sarcoma (RDES) (AID 1259252); conditions: RD-ES Ewing sarcoma viability, CellTiter-Glo, 48 h; series mostly up to 45.8 µM; also: nearly all actives have a fitted effect of over 35% in size
Summary of the method: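 CellTiter-Glo luminescence after 48 h compound exposure (titration) gave viability; percent activity used DMSO-treated cells as no inhibition and medium-only wells as full inhibition. Cells grown in RPMI/5% FBS, dosed 4 h post-seeding.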
Potency is read from the fitted curve at half-maximal effect.

Structure (SMILES)	Potency
O=C(O)c1ccc(O)c2ncc(N3CCOCC3)cc12	26.4 µM (active)
CC1=C[C@@H]2[C@@H]([C@@H](O)C[C@@]3(C)[C@H]2C[C@@H](C)[C@]3(O)C(=O)CO)[C@@]2(C)Cc3cnn(-c4ccccc4)c3C=C12	23.5 µM (active)
C=CC(=O)Nc1cccc(Sc2nc(Nc3ccc(N4CCN(C)CC4)cc3)ncc2Cl)c1	18.7 µM (active)
CC1CCN(c2cc(N3CCN(C)CC3)ccc2NC(=O)c2cc(C#N)c[nH]2)CC1	26.4 µM (active)
Cn1c(=O)c(Oc2ccc(F)cc2F)cc2cnc(NC3CCOCC3)nc21	inactive
CNC(=O)[C@H](CC1=CN=C2C=CCC=C12)NC(=O)[C@@H](CC(=O)NO)CC(C)C	inactive
Nc1ncnc2c1c(-c1cccc(OCc3ccccc3)c1)cn2C1CC(CN2CCC2)C1 (configuration not stated)	20.9 µM (active)
Clc1ccc(COC(Cn2ccnc2)c2ccc(Cl)cc2Cl)c(Cl)c1 (configuration not stated)	26.4 µM (active)
C[C@@H](NC(=O)c1ncnc(N)c1Cl)c1ncc(C(=O)Nc2cc(C(F)(F)F)c(Cl)cn2)s1	23.5 µM (active)
O=C(NC[C@H](O)CO)c1ccncc1Nc1ccc(I)cc1F	18.7 µM (active)
COc1ccc2c(c1)c(C1=C(c3c[nH]c4ccccc34)C(=O)NC1=O)cn2CCCN(C)C	0.0083 µM (active)
CN(C)CCOc1cc(-c2cn[nH]c2)ccc1NC(=O)C1COc2ccccc2O1 (configuration not stated)	14.8 µM (active)
COc1c(C)cnc(Cn2cnc3c(Cl)nc(N)nc32)c1C	0.187 µM (active)
COc1cc2c(cc1OC)[C@@H]1Cc3ccc(OC)c(OC)c3CN1CC2	7.43 µM (active)
Oc1ccc(C=Cc2cc(O)cc(O)c2)cc1	18.7 µM (active)
CO[C@H]1/C=C\O[C@@]2(C)Oc3c(C)c(O)c4c(O)c(c5c(nc6cc(C)ccn65)c4c3C2=O)NC(=O)C(C)=CC=C[C@H](C)[C@H](O)[C@@H](C)[C@@H](O)[C@@H](C)[C@H](OC(C)=O)[C@H]1C	inactive
c1ccc(CNc2nc(N3CCOc4ccccc43)nc3c2CCCC3)cc1	inactive
CO[C@H]1/C=C\O[C@@]2(C)Oc3c(C)c(O)c4c(O)c(c(C=NN5CCN(C6CCCC6)CC5)c(O)c4c3C2=O)NC(=O)C(C)=CC=C[C@H](C)[C@H](O)[C@@H](C)[C@@H](O)[C@@H](C)[C@H](OC(C)=O)[C@H]1C	0.0418 µM (active)
Cc1cccc(-c2[nH]c(C(C)(C)C)nc2-c2ccc3c(c2)OCO3)n1	8.33 µM (active)

Structure (SMILES)	Potency
N#CC(c1ccc(Cl)cc1)c1c(Cl)cc(-n2ncc(=O)[nH]c2=O)cc1Cl (configuration not stated)	26.4 µM (active)
CNC(=O)c1ccc2c(C(=Nc3cccc(CN(C)C)c3)c3ccccc3)c(O)[nH]c2c1	16.6 µM (active)
CO[C@@H]1C(N(C)C(=O)c2ccccc2)C[C@H]2O[C@]1(C)n1c3ccccc3c3c4c(c5c6ccccc6n2c5c31)C(=O)NC4=O (some centres not stated)	4.18 µM (active)
Cn1cnc(-c2cc3nccc(Oc4ccc(NC(=S)NC(=O)Cc5ccccc5)cc4F)c3s2)c1	20.9 µM (active)
Cc1cc(-c2ncc(CC(=O)Nc3ccc(-c4cnccn4)cn3)cc2C)ccn1	16.6 µM (active)
O=C1CN2Cc3c(ccc(Cl)c3Cl)N=C2N1	23.5 µM (active)
C[C@H]1O[C@@H](n2cc(F)c(=O)[nH]c2=O)[C@H](O)[C@H]1O	18.7 µM (active)
N#Cc1ccc(Oc2ccc3c(c2)COB3O)cc1	inactive
CNC(=O)c1c(-c2ccc(F)cc2)oc2cc(N(CCO)S(C)(=O)=O)c(C3CC3)cc12	18.7 µM (active)
Cc1cc(C(C)Nc2ccccc2)c2nc(N3CCOCC3)cc(=O)n2c1 (configuration not stated)	23.5 µM (active)
Cc1nc2c([nH]1)CCN(C(=O)c1ccc(NC(=O)c3ccccc3-c3ccccc3)cc1)c1ccccc1-2	inactive
C[C@H]1COC2=C1C(=O)C(=O)c1c2ccc2c1CCCC2(C)C	20.9 µM (active)
Cc1c(C(=O)Nc2ccc(N3C[C@@H](C)O[C@@H](C)C3)nc2)cccc1-c1ccc(OC(F)(F)F)cc1	13.2 µM (active)
Cc1ccc2c(c1)c1c(n2CCc2ccc(C)nc2)CCN(C)C1	inactive
CSc1cccc(Nc2ncc3cc(-c4c(Cl)cccc4Cl)c(=O)n(C)c3n2)c1	0.0935 µM (active)
CCCCOCCOc1nc(-c2ccc(C(=O)O)c(F)c2)sc1C	20.9 µM (active)
CC1CNc2c(cccc2S(=O)(=O)N[C@@H](CCCN=C(N)N)C(=O)N2CC[C@@H](C)C[C@@H]2C(=O)O)C1 (some centres not stated)	9.35 µM (active)
CC(C)(CO)[C@@H](O)C(=O)NCCC(=O)O	20.9 µM (active)
